Sampled rows, rich in hits. Any-hit rate of the full collection: about 3.3%.
Calb FLC = affects C. albicans growth with fluconazole. C. albicans CaCi-2 (fluconazole-resistant clinical isolate) + fluconazole, Alamar Blue growth, 48 h. growth inhibition, % (test concentration not listed). 0.57% of 300,000 active. AID 1979;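 active means growth inhibition above about 58% in most replicates, limit read from the data, passing the limit was not always enough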;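 further: all wells also contain fluconazole at 8 µg/ml as a sub-toxic cotreatment; 0% = median of DMSO wells and 100% = median of geldanamycin control wells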
Efflux pump inh = blocks antifungal efflux pumps in multiplex yeast assay | S. cerevisiae Candida pump triplex, Nile Red efflux | inhibition, % at 10 µM | 0.44% of 330,000 active | AID 485275;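 active means plate passing quality check with inhibition over a set limit, or well fluorescence over plate mean plus 4 SD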;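 further: Nile Red retained in pooled yeast measured as flow cytometry median fluorescence; 0% = buffer negative control and 100% = Enniatin B positive control; higher means more Nile Red kept so more efflux inhibition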
Cardio protect = protects H9c2 cardiomyocytes from peroxide injury. H2O2 injury protection, ATPLite, 2 h. protection from H2O2 cell death, % at 20 µM. 0.63% of 360,000 active. AID 588492;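 active means compounds giving at least 50% protection of heart cells from peroxide-induced death in the single-dose screen, raw or plate-pattern-corrected value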;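 further: 0% = DMSO wells with peroxide and 100% = DMSO wells without peroxide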
PHOSPHO1 inh = inhibitors of human PHOSPHO1 phosphatase. Q8TCT1. recombinant PHOSPHO1, absorbance phosphatase assay. inhibition, % at 13.3 µM. 1.1% of 290,000 active. AID 1565; in the data active means inhibition above about 60%
Target sequence (Q8TCT1 whole entry, looked up): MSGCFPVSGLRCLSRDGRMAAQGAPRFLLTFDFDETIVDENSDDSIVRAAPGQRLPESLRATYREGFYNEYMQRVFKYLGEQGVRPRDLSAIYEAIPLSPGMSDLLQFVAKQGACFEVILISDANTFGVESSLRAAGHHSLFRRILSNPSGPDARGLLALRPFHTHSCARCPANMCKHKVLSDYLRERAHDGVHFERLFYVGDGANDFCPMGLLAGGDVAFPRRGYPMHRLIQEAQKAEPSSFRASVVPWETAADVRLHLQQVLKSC
Cl transport mod = KCC2 (human) Cl- transport modulation; KCC2 cells, thallium flux FluoZin-2 fluorescence; AID 1456; Q9H2X9; B-score of Tl+ flux slope (higher = more flux/activation; lower = inhibition) at 10 µM; 2.2% of 190,000 active;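 active means thallium flux slope and its plate-corrected score both differing from the plate sample mean at a set confidence after two filtering rounds, in either direction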;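 further: slope of fluorescence scaled to starting intensity during 10 to 20 s after thallium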
An asterisk follows results filed as active; · = no result shown.

SMILES | Calb FLC | Efflux pump inh | Cardio protect | PHOSPHO1 inh | Cl transport mod
CCCCCC(=O)Nc1ccc(C(=O)CN2C(=O)NC3(CCCCCC3)C2=O)cc1 | -8 | 0 | 2 | · | ·
Nc1nc2c(s1)C(=O)CC(c1ccccc1)C2 (configuration not stated) | -17 | 0 | 6 | 60* | -0.066
CC(C)C1C(C#N)=C(N)SC(N)=C1C#N | 5 | 0 | -6 | 73* | ·
O=C(COc1ccc(Br)cc1)NCCN1CCCC1 | -1 | 0 | 3 | 34 | ·
COc1ccc(C(O)Cc2nccn2C)cc1 (configuration not stated) | 5 | 0 | -3 | · | ·
Cc1ccc(NC(=O)C(C)OC(=O)c2nc(Cl)ccc2Cl)cc1S(=O)(=O)N1CCOCC1 (configuration not stated) | · | · | 13 | · | ·
CC1CN(S(=O)(=O)c2cccc(C(=O)OCC(=O)Nc3ccc4c(c3)OCO4)c2)CC(C)O1 (configuration not stated) | · | 0 | -5 | 62* | -0.8
COc1ccc(C(Nc2cc(C)ccn2)c2ccc3ccc(C)nc3c2O)cc1 (configuration not stated) | -1 | 0 | 62* | -21 | 1.9
COC(=O)CCC(=O)Nc1sc(C)c(C)c1C(N)=O | 6 | 0 | -6 | 90* | 0.75
O=c1cnnc(N/N=C/c2ccccn2)[nH]1 | 95* | 0 | 40 | -6 | -0.22
CCOc1cc(CNCc2ccccn2)cc(Cl)c1OC | 20 | 0 | 1 | 41 | ·
Cc1ccccc1NC(=S)NC(=O)c1cc(-c2ccccc2)nc2ccccc12 | 3 | 0 | 3 | 8 | 14*
CCOC(=O)c1c(CNCCN(CC)CC)n(C)c2cc(Br)c(OC)cc12 | 2 | 0 | 3 | -78 | -3*
O=c1[nH]ccc2c(O)cccc12 | 4 | 0 | 90* | · | ·
c1ccc(Nc2cc(Nc3ccccc3)[nH]n2)cc1 | 0 | 0 | -8 | 69* | 0.24
CC(C)c1ccc(O)c(=O)cc1 | · | · | 36 | · | ·
CC1CCCCC1n1c(=S)[nH]c2ccccc2c1=O (configuration not stated) | 0 | 0 | -7 | 33 | 187*
CSC(=S)N/N=C/c1ccccc1 | 6 | 0 | 0 | -127 | 170*
COc1cc(/C=C2\SC(=Nc3ccccc3)N(Cc3ccco3)C2=O)ccc1OC(C)C(=O)O (configuration not stated) | 22 | 0 | -5 | -9 | -0.84
O=C(O)c1ccc(N=Cc2c(O)ccc3oc4c(c23)CCCC4)cc1 | 7 | 0 | 62* | -13 | ·
COc1cccc(CN2CCN(C(=O)c3cc(-c4cccnc4)nc4ccc(C)cc34)CC2)c1 | 6 | 0 | 50* | 3 | -1
CCOC(=O)CN1NC2(CCC(C)CC2)NC1=S (configuration not stated) | -3 | 0 | 0 | 95* | ·
COc1ccccc1-c1cc(C(=O)N/N=C/C=C/c2ccccc2[N+](=O)[O-])c2ccccc2n1 | 47 | 0 | 54* | 12 | 0.28
COc1cccc(C2=CC(c3ccccc3)n3nnnc3N2)c1 (configuration not stated) | 18 | 0 | -7 | 19 | -1.5
CCCCN(C(=O)c1cccc(S(=O)(=O)N(CC)c2ccccc2)c1)c1c(N)n(CC(C)C)c(=O)[nH]c1=O | · | · | -4 | · | ·
SMILES | Calb FLC | Efflux pump inh | Cardio protect | PHOSPHO1 inh | Cl transport mod
Cc1cc(CNC(=O)c2cc(COc3ccc(F)c(F)c3)on2)nn1C | 15 | 0 | -2 | 33 | ·
O=C(CCS(=O)(=O)c1ccccc1)Nc1nc2cc3c(cc2s1)OCO3 | 67 | 0 | 8 | 20 | -0.23
COc1ccc(OC)c(C(=O)NC(CC(N)=O)c2ccc(N3CCCCCC3)c([N+](=O)[O-])c2)c1 (configuration not stated) | -2 | 0 | -1 | -30 | ·
Nc1cc(N)nc(SCC(=O)Nc2ccccc2N2CCOCC2)n1 | 5 | 0 | 4 | 25 | -1.5
COc1cccc(/C=N/NC(=O)c2cc(-c3ccccn3)nc3ccccc23)c1O | · | 0 | 58* | · | ·
CC(C)n1cc(NC(=O)c2cc(-c3ccccc3)on2)cn1 | -2 | 0 | 6 | 0 | 33*
O=S(=O)(NCC1CCCO1)c1ccc(Cl)c2ccccc12 (configuration not stated) | · | · | 1 | · | ·
CCOC(=O)c1sc(NC(=O)C(CC)Sc2nnc3c4ccccc4n(C(C)C)c3n2)nc1C (configuration not stated) | · | · | -6 | 68* | -0.86
Cc1ccc(C(=O)ONc2ccc(N=NC(=O)c3ccccc3O)cc2)cc1 | -33 | 0 | -6 | 69* | 0.18
CC1CCC/C(=C\Nc2ccc(O)cc2)C1=O (configuration not stated) | 2 | 0 | -4 | 70* | ·
C/C(=N\NC(=O)C1CC1)c1ccc(C)c(C)c1 | -4 | 0 | -3 | 37 | ·
COc1ccc(NC(=O)c2ccc([N+](=O)[O-])o2)cc1 | 103* | 0 | -11 | · | ·

Compound activity as filed in PubChem BioAssay.
